12-LOX inh: inhibitors of human 12S-lipoxygenase ALOX12 | purified 12hLO, xylenol orange hydroperoxide absorbance | Potency, µM (doses to about 108 µM), actives largely listed as inhibitors | 580,000 tested, 1.1% active
Target sequence (P18054 whole entry, looked up): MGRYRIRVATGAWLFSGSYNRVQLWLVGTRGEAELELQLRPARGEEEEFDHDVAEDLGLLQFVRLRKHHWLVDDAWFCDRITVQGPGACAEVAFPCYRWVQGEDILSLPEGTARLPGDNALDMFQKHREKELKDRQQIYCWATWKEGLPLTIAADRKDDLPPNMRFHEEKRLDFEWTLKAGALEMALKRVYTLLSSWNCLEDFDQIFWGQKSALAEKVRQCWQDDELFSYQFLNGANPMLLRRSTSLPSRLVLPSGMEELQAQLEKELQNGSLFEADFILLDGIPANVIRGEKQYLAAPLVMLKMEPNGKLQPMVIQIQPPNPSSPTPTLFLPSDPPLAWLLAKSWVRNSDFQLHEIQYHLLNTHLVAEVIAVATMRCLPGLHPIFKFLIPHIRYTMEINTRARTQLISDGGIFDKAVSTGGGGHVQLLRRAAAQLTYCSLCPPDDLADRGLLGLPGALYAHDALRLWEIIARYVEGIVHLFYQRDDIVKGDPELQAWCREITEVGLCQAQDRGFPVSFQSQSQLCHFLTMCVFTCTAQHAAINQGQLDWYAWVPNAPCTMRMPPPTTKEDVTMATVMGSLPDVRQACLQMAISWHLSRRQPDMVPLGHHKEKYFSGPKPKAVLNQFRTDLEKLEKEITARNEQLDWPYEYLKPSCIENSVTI
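Purified human 12hLO (150 nM final) in 25 mM Hepes, 0.01% Triton X-100, pH 7.0 was preincubated 15 min at room temperature with compound. Then 40 uM arachidonic acid was added, 30 min. Hydroperoxide was read by Fe-XO absorbance ratio 573/405 nm.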
Nrf2 ARE act: Nrf2 pathway activation; AID 624171; AREc32 ARE-luciferase reporter (MCF7-derived line), luminescence, 24 h; Potency, µM (titrated, usually from 46.1 µM), most hits filed as activators; 410,000 tested, 0.31% active; further: nearly all actives have a fitted effect of over 65% in size
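Each well held 1000 AREc32 cells, which were incubated with compound for 24 hr at 37 deg C after overnight attachment, and ARE reporter activity was quantified by firefly luciferase luminescence.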
LDHA block: inhibitors of human lactate dehydrogenase A; purified LDHA, NADH/diaphorase-resazurin fluorescence; active compounds read low; 480,000 tested, 0.15% active; P00338; activity change, % (values are at about 110 or 230 µM); AID 1347041; in the data active means activity change below about -30%; inconclusive means mostly about -25% to -30%
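Remaining NADH was detected by diaphorase (0.133 mg/mL) converting 37 µM resazurin to fluorescent resorufin, read at 0 and 20 minutes. The preceding 5-minute room-temperature reaction used 2 nM LDHA, 0.2 mM sodium pyruvate and 0.06 mM NADH at pH 7.4.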
ERG-DNA inh: ERG Ets/DNA interaction inhibition | AID 624246 | P11308 | 370,000 tested, 0.028% active | fluorescence polarization, His-ERG Ets domain / labelled DNA | Potency, µM (series often up to 76.9 µM), hits mostly inhibitors; active means well fitted inhibition curve with a large enough effect in the polarisation, with a control signal flat; inconclusive means small, poorly fitted or top-dose-only effect, or effect the other way, or a change in a side signal; inactive means no such curve, though single readings can be large or run the other way; the % refers to the polarisation;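 further: polarization taken with two DNA probes labelled with fluorescein and Texas red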
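His-tagged ERG Ets domain (1 uM in the protein solution; 300mM KCl, 50mM Tris-HCl, 1mM EDTA, 1mM DTT, pH 7.5) received compound, then a probe mix of 5 nM fluorescein-DNA and 100nM Texas-615-DNA. Fluorescence polarization was read for both dyes.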
A549 tox: counter-screen for Nrf2 inhibitors: cytotoxicity in A549 cells; AID 504648; A549 ARE-Fluc cells, CellTiter-Fluor viability, 18-24 h; Potency, µM (highest dose often 46 µM), most hits filed as inhibitors; 390,000 tested, 0.16% active
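A549 ARE-Fluc cells in 5% FBS OPTI-MEM, 5000 cells/well, rested 2 h then exposed to compounds in concentration-response for 18-24 h at 37 °C. Viability by CellTiter-Fluor fluorescence (Ex 405/Em 525) after 30 min; luciferase luminescence (BugLite, 15 min, RT) read afterwards.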
Nrf2 block: inhibitors of Nrf2 signaling. AID 504444. 360,000 tested, 2.1% active. A549 ARE-Fluc reporter, luciferase luminescence, 18-24 h. Potency, µM (series often up to 46 µM), usual class: inhibitors; further: nearly all actives have a fitted effect of over 60% in size
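Cells were seeded and rested 2 h, then exposed to compounds for 18-24 h. CellTiter-Fluor was read first as a viability measure. BugLite was added 15 min before the final luminescent read of ARE-luciferase activity in A549 cells.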
Numbers stand for hits; i = inactive; ? = inconclusive; nt = no result shown; ! = not confirmed by another sample; [ ] = dose if it differs, or a comment. The list is not random: actives were taken first. Their share in the collection is about 2.7%. Unless noted, the call rests on the fitted dose curve; in most records, active means well fitted curve in the direction sought with a large enough effect; inconclusive means small, poorly fitted or top-dose-only effect, or another doubt; inactive means no such curve, though single readings can be large; an effect the other way counts as inactive or inconclusive.

SMILES | 12-LOX inh | Nrf2 ARE act | LDHA block | ERG-DNA inh | A549 tox | Nrf2 block
O=C(Cc1cccc(F)c1)N(Cc1ccco1)C1CC1 | i | nt | i | nt | nt | nt
COCCn1c(=O)[nH]c2cc(C(=O)N3CCN(Cc4ccc5c(c4)OCO5)CC3)ccc2c1=O | i | i | i | i | i | 12µM
CCc1cccc(C)c1NC(=O)Cn1nc(C(=O)O)c2ccccc2c1=O | 16µM | nt | i | nt | nt | nt
Cc1ccc(N(C(=O)Cc2c[nH]c3ccccc23)C(C(=O)NC2CCCCC2)c2ccco2)cc1 (stereo not drawn) | i | i | i | i | ? | 18.4µM
O=C(c1ccco1)N(Cc1cccnc1)Cc1cc2ccccc2[nH]c1=O | i | nt | i | nt | nt | nt
COc1cc(/C=C/C(=O)Nc2ccc(OC)c(S(=O)(=O)N3CCOCC3)c2)ccc1OC(F)F | i | i | i | i | i | 18µM
Cc1cc(C)c2oc(C(=O)Nc3ccc(S(N)(=O)=O)cc3)cc(=O)c2c1 | i | nt | i | nt | nt | nt
O=C(/C=C/c1ccccc1)NC(=S)NNC(=O)c1cnccn1 | i | i | i | i | i | 7.3µM
CCc1cc(C(c2ccc(OC)c(OC)c2)N2CCN(CC)CC2)c(NC(=O)c2ccco2)s1 (stereo not drawn) | 15.8µM | nt | i | nt | nt | nt
FC(F)(F)c1cccc(N2CCN(C(=S)NC3CCCCC3)CC2)c1 | 50µM | i[9.22 µM] | i | i | i | 16µM
Fc1ccc(NC(=S)NCCC2=CCCCC2)cc1 | ? | nt | i | nt | nt | nt
Cc1nnc(N2C(=O)C(O)=C(C(=O)c3ccco3)C2c2cccc([N+](=O)[O-])c2)s1 (stereo not drawn) | ? | i | i | i | i | i
CCC(C(=O)NC1CC1)n1nc(C)c2c(C)n(-c3ccc(C)cc3)nc2c1=O (stereo not drawn) | i | i | i | i | i | 16µM
O=C(/C=C/c1ccc(OC(F)F)cc1)Nc1cccc(S(=O)(=O)NC2=NCCCCC2)c1 | i | i | i | i | ? | 18.4µM
O=C(CCc1cc(Cl)no1)N(CCS(=O)(=O)N1CCCCC1)Cc1cccnc1 | ? | nt | i | nt | nt | nt
Cc1nc2ccc(NC(=O)c3ccccc3)cc2s1 | i | i | i | i | i | ?
CCOc1ccc2nc(N3CCC(C(=O)N4CCN(c5ccccn5)CC4)CC3)sc2c1 | nt | i | i | i | i | 16µM
COc1ccc(/C=C/C(=O)N2CCN(c3ccccc3)CC2)cc1S(=O)(=O)N1CCOCC1 | i | i | i | i | i | 13µM
Cc1ccccc1C(C)NC(=O)CSc1nc2cc([N+](=O)[O-])ccc2o1 (stereo not drawn) | 25µM | nt | i | nt | nt | nt
O=C(O)c1ccc(-c2ccc(CNCc3ccccc3)o2)cc1 | i | nt | i | nt | nt | nt
O=S(=O)(NCC1(c2ccccc2)CC1)c1ccccc1F | i | nt | i | nt | nt | nt
CCC(=O)Nc1cccc(C(=O)/C=C/c2ccc(F)cc2)c1 | i | i | i | i | ? | 23.1µM
O=C(O)c1cc(-c2cccnc2)nc2cc(N3CCOCC3)ccc12 | ? | nt | i | nt | nt | nt
Cc1nn(C(C)C)c(C)c1NC(=O)c1cc2occc2n1Cc1ccccc1Cl | ? | nt | i | nt | nt | nt
CC(/C=C/c1ccco1)=N\NC(=O)CNc1ccc2ccccc2c1 | i | 10µM | i | i | i | i
SMILES | 12-LOX inh | Nrf2 ARE act | LDHA block | ERG-DNA inh | A549 tox | Nrf2 block
COc1cccc(-c2nc(CS(=O)(=O)CC(=O)NC3CCCC3)c(C)o2)c1 | i | i | i | i | i | 21µM
COc1ccc(/C=C2\SC(=S)N(CC(=O)OCC(=O)Nc3cc(Cl)cc(Cl)c3)C2=O)cc1 | 40µM | i | i | i | i | i
CCn1c(SCc2nc3ccccc3nc2C)nnc1-c1cccs1 | i | i | i | i | i | i
Cc1ccc(-n2c(C)cc(/C=N/NC(N)=S)c2C)cc1 | 45µM | i | i | i | i | i
CC(C)COc1ccc(C(=O)OCC[N+]2(C)CCOCC2)cc1 | 5.6µM | nt | i | nt | nt | nt
CCN(c1ccccc1)S(=O)(=O)c1ccc(OC)c(NC(=O)CN(C)C)c1 | i | i | -32 | i | i | i
CCOC(=O)c1sc2nc(C)nc(NCc3ccc(F)cc3)c2c1C | i | i | i | i | i | ?
Brc1ccccc1-c1nnc(-c2cccnc2)o1 | i | 15.8µM | i | i | i | ?
CCOC(=O)NC(=O)COC(=O)[C@H](C)NC(=O)c1ccccc1 | ? | nt | i | nt | nt | nt
CC(C)CC1=C/C(=C/c2ccc(-c3ccccc3)o2)C(=O)O1 | 13µM | i[9.22 µM] | i | i | i | i
Cc1ccc(NC(=O)c2cc3c(s2)CCC3)cc1S(=O)(=O)N1CCOCC1 | i | i | i | i | i | 20.6µM
Cc1cc(Cc2ccccc2)c(C)cn1 | i | nt | i | nt | nt | nt
CN(NS(=O)(=O)c1ccc(Br)cc1)c1nc(C(F)(F)F)nc2ccccc12 | i | i | i | i | ? | 21µM
CC(CNC(=O)Cn1nc(C(N)=O)c2ccccc2c1=O)(c1ccccc1)c1ccccc1 | 32µM | nt | i | nt | nt | nt
N#CC[n+]1cccc(-c2ccccc2)c1 | i | nt | i | nt | nt | nt
COCCn1nnnc1C(c1ccc(OC)c(OC)c1)N1CCN(c2nc3ccccc3s2)CC1 (stereo not drawn) | i | i | i | i | i | 9.2µM
O=C(c1cccs1)N1CCN(Cc2ccncc2)CC1 | i | i | -33.3 | i | i | i
CNCc1cccn1C | 0.52µM | nt | nt | nt | nt | nt
Cc1cccc(OCC(=O)N2CCC(N3CCOCC3)CC2)c1 | 1.58µM | i | i | i | i | i
Cc1ccc(C(=O)NC(=S)Nc2ccc(N3CCOCC3)cc2)c(C)c1 | 7.94µM | i | i | i | i | i
NS(=O)(=O)c1ccc(NC(=O)COc2ncnc3ccccc23)cc1 | i | nt | i | nt | nt | nt
COc1ccc(CCC(=O)OCC(=O)c2c(N)n(CC(C)C)c(=O)n(C)c2=O)cc1 | i | i | i | i | i | 23µM
Cc1c(C(=O)N2CCC(C(=O)Nc3ccc4c(c3)OCO4)CC2)oc2ccccc12 | i | nt | i | nt | nt | nt
CN(Cc1ccccc1)C(=O)c1ccc2c(c1)CCCN2S(C)(=O)=O | i | nt | i | nt | nt | nt
Cc1nc(C)c(C(=O)NCCC(c2ccccc2)c2ccccc2)o1 | i | i | i | i | i | 10µM
Cc1nc2ccc(NC(=O)c3cccc(S(=O)(=O)N(C)c4ccccc4)c3)cc2s1 | nt | i | i | i | ? | 20.6µM
O=C(Cn1c(NCc2ccccc2)nc2ccccc21)N1CCOCC1 | i | nt | i | nt | nt | nt
Cc1nc(Nc2ccc(F)cc2)[nH]c(=O)c1CCC(C)C | i | i | i | i | ? | 15µM
CCOc1ccc(N2C(=O)C(CC(=O)Nc3ccccc3)N(Cc3ccccn3)C2=S)cc1 (stereo not drawn) | ? | i | i | i | ? | 23µM
COC(=O)c1ccc(NC(=O)CCCc2cccs2)cc1 | i | nt | i | nt | nt | nt

Source: PubChem BioAssay
